Consider 39 compounds from PubChem BioAssay (NCI).

The panel holds about 83,000 compounds, 20% with a hit somewhere; the sample as a whole holds those more often.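 Cells were grown in 96-well plates and exposed to the test compound at a single concentration for 48 hours; results are reported as percent growth, with values below 10 considered active.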 Values without a mark were called inactive. Active and inactive are the calls of the source.

The test system of this test is NCI-H460 lung. The test can be described thus: NCI-60 one-dose screen, 48 h (100 = growth as untreated, 0 = no growth, -100 = all killed). Particulars: 10 µM unless noted.
For the compound `COc1cc(-c2nc(C(=O)NCC(=O)NO)nn2-c2ccc(Cl)cc2)cc(OC)c1OC`, the growth was 107%.

For the compound `C=C1C(=O)O[C@H]2[C@H]1CC/C(C=Nc1ccc(C(F)(F)F)cc1N)=C\CC[C@@]1(C)O[C@@H]21`, the growth is 15.3%.

For `CSc1nc(NCCO)c(C#N)c(-c2cccc([N+](=O)[O-])c2)n1`, the growth is 101%.

Regarding `Cn1c(=O)[nH]c(=O)c2nc(CCC(=O)NCCC(=O)O)c(=O)[nH]c21`, the growth is 103%.

`C=CC(=O)Nc1cccc(-c2nc(SC)nc(Nc3ccccc3OC)c2C#N)c1`: the growth is 5.19% (active).

For the compound `CC1=C[C@H]2c3c(c(O)c(O)c4oc5c(C)cccc5c(=O)c34)[C@H](c3cc(O)c(O)c4oc5c(C)cccc5c(=O)c34)[C@H]2C(C)(C)C1`, the growth was -44.3% (active).

Consider `COc1ccc(/C=C(\C#N)C(=O)Nc2cccc(Nc3nc(SC)nc(-c4cccc([N+](=O)[O-])c4)c3C#N)c2)cc1OC`, for which the growth was 100%.

Take `CCN(CC)c1ccc(/C=N\NC(=O)/C=C/C=C/c2ccc3c(c2)OCO3)c(O)c1`: the growth was 19.8%.

As to `CC(C)(C)c1cc(/C=N\NC(=O)/C=C/C=C/c2ccc3c(c2)OCO3)c(O)c(C(C)(C)C)c1`, the growth was 39.6%.

Regarding `CN(C)CCCNc1c2ccccc2nc2ccccc12`, the growth was 97.7%.

In the case of `CN1CCN(c2nc(NCCCCNc3ccnc4cc(Cl)ccc34)c3ccccc3n2)CC1`, the growth is 68.1%.

For `COc1cc2c(cc1-c1c(C)noc1C)ncc1nc(C3CCOCC3)n([C@@H](C)COC(F)F)c12`, the growth was 61%.

As to `CC(C)C[C@@H](NC(=O)[C@@H](Cc1ccccc1)NC(=O)c1cnccn1)B1Oc2ccc(C[C@H](NC(=O)[C@H](Cc3ccc4c(c3)OB([C@@H](CC(C)C)NC(=O)[C@@H](Cc3ccccc3)NC(=O)c3cnccn3)O4)NC(=O)[C@@H](N)CC3CCC4OB([C@@H](CC(C)C)NC(=O)[C@@H](CC5CCCCC5)NC(=O)C5CNCCN5)OC4C3)C(=O)NCCCC[C@@H]3NC(=O)[C@@H](Cc4ccccc4)NC(=O)[C@H](CC(=O)O)NC(=O)CNC(=O)[C@H](CCCNC(=N)N)NC3=O)cc2O1` (some centres undefined), the growth is -54.8% (active).

With `CCc1nc(N)nc(N)c1C#CC(C)c1cc(-c2ccnc(C)c2)c2oc(C)nc2c1` (centres undefined), the growth was 2.7% (active).

Consider `COc1ccc(/C=C/c2nc3ccccc3nc2/C=C/c2ccc(OC)cc2)cc1`, for which the growth is 100%.

Regarding `Cc1nc(/N=C(\N)NC(=O)Nc2cccc([N+](=O)[O-])c2)sc1C`, the growth is 90.5%.

Regarding `CCCCN(CCCC)CCCn1c(-c2ccccc2)ccc1-c1ccccc1`, the growth was 67.7%.

Consider `Oc1ccc(N=Cc2ccccc2O)cc1`, for which the growth is 96.4%.

`NC(N)=N/N=C(/c1ccccc1)c1ccc(F)cc1`: the growth was 6.84% (active).

For the compound `COc1ccc(Nc2nc(SC)nc(-c3cccc([N+](=O)[O-])c3)c2C#N)cc1`, the growth is 30.4%.

`COc1ccc(CCNc2nc3c(c(=O)n(Cc4ccc(Br)cc4)c(=O)n3C)n2C)cc1OC`: the growth is 96.9%.

Regarding `COc1cccc(Nc2nc(SC)nc(-c3cccc([N+](=O)[O-])c3)c2C#N)c1`, the growth was 41.7%.

Take `CCCCC/C(C=C(C#N)C#N)=C/c1ccccc1`: the growth was 37.4%.

For `Cn1c(=O)c2c(nc3n(-c4ccc(Cl)cc4Cl)c(Sc4nc(-c5ccccc5)c(C#N)c(=O)[nH]4)cn23)n(C)c1=O`, the growth was 13.9%.

Turning to `Cc1ccc(C2=NN3C(C2)c2cc(Br)ccc2OC32CCN(Cc3ccccc3)CC2)o1` (centres undefined), the growth was 98%.

On to `CCCCCCN(CCCCCC)C(=N)c1ccnc2ccccc12`, for which the growth is 55.4%.

Consider `O=C1Nc2c(ccc(Cl)c2Cl)/C1=C\c1ccc(C(F)(F)F)cc1`, for which the growth was 89.7%.

Take `C=CC(=O)Nc1cccc(-c2nc(SC)nc(NCc3ccccc3)c2C#N)c1`: the growth is 84%.

For the compound `CC1=CC(C)(C)Nc2ccc(Cc3ccc4c(c3)C(C)=CC(C)(C)N4)cc21`, the growth was 104%.

As to `CCCN1CCN(c2ccc3nc(-c4ccc5nc(-c6ccc(OCC)cc6)[nH]c5c4)[nH]c3c2)CC1`, the growth was -76.8% (active).

On to `COc1ccc(C(=O)COc2ccc(/C=C3\COc4ccc(OC)cc4C3=O)cc2)cc1`, for which the growth is 104%.

On to `CC(=O)O[C@H]1C(=O)[C@@]2(C)[C@H]([C@H](OC(=O)c3ccccc3)[C@]3(O)C[C@H](OC(=O)[C@H](OC(=O)CCC(=O)OC4CCC(S/N=C(N)/N=C(\N)N(C)C)CC4)[C@@H](NC(=O)c4ccccc4)c4ccccc4)C(C)=C1C3(C)C)[C@]1(OC(C)=O)CO[C@@H]1C[C@@H]2O` (some centres undefined), for which the growth is 7.58% (active).

As for `CCOc1ccc(-n2nc(C(=O)Nc3cc(OC)c(OC)c(OC)c3)nc2-c2cc(OC)c(OC)c(OC)c2)cc1`, the growth is 92.1%.

`C=C1C(=O)O[C@H]2[C@H]1CC/C(COC(=O)c1cc3cc(OC)ccc3[nH]1)=C\CC[C@@]1(C)O[C@@H]21`: the growth was -37% (active).

For `COc1cc(Nc2cc(C)nc(N3CCN(c4ccnc5cc(Cl)ccc45)CC3)n2)cc(OC)c1`, the growth was 2.55% (active).

`N#CN1CCC[C@H]1C(=O)N1CCc2c(-c3[nH]nc4ncccc34)cccc21`: the growth was 3.48% (active).

For the compound `Cc1cc(C)nc(SC2=C(Nc3cccc(Cl)c3)C(=O)N(Cc3ccccc3)C2=O)n1`, the growth was 62.5% [30 µM].

With `O=C(COc1cccc(/C=C2\COc3ccccc3C2=O)c1)Nc1nccs1`, the growth is 87.9%.

For `C=C(C)C(=O)Nc1ccc(NC(C)C)cc1`, the growth is 139%.
